In the library only some 0.9% were active in any assay of this set; here they are far more common.
SRC1 TRFRET art: TR-FRET artefact, counter-screen to PPARgamma/SRC-1 agonist assay; TR-FRET detection artefact counter-screen, emission ratio; hits give high values; TR-FRET ratio at 8 µM; 99,000 tested, 0.34% active; AID 1051; in the data active = TR-FRET ratio above about 2300
SRC3 TRFRET art: TR-FRET artefact, counter-screen to PPARgamma/SRC-3 agonist assay. PPARgamma/SRC-3 format; hits give high values. TR-FRET ratio at 8 µM. 99,000 tested, 0.39% active. AID 1048; in the data active = TR-FRET ratio above about 2000
PPARg SRC-1 ag: agonists of human PPARgamma SRC-1 coactivator recruitment; P37231; activation, % at 8 µM; 200,000 tested, 0.41% active; AID 631; PPARgamma-SRC-1 coactivator recruitment biochemical assay; in the data active = activation above about 19%;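 also: 0% = DMSO and 100% = reference agonist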
PPARg SRC3 recr: PPARgamma-driven SRC-3 recruitment agonism. P37231. biochemical PPARgamma/SRC-3 coactivator recruitment assay. activation, % at 8 µM. 200,000 tested, 0.26% active; in the data active = activation above about 23%;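 also: 0% = DMSO and 100% = reference agonist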
PPARg SRC-2 ag: PPARgamma-driven SRC-2 recruitment agonism; PPARgamma LBD-SRC-2 recruitment, biochemical; activation, % at 8 µM; 200,000 tested, 0.34% active; AID 1032;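 also: 0% = vehicle and 100% = reference agonist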
TR-FRET SRC-2 ct: counter-screen for PPARgamma SRC-2 recruitment agonists: TR-FRET artefact. hits give high values. TR-FRET ratio at 8 µM. 200,000 tested, 0.4% active; in the data active = TR-FRET ratio above about 2000
PPARg SRC2 conf: human PPARgamma SRC-2 recruitment agonism, confirmation; AID 1297; shares compounds with PPARg SRC3 recr; biochemical SRC-2 recruitment by PPARgamma; 790 tested, 52% active; activation, % at 8 µM;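 also: 0% = vehicle alone and 100% = reference agonist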
PPARg SRC1 conf: human PPARgamma SRC-1 recruitment agonism, confirmation; shares compounds with PPARg SRC3 recr; PPARgamma–SRC-1 coactivator recruitment biochemical assay; activation, % at 8 µM; 790 tested, 43% active; AID 1300; in the data active = activation above about 20%;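 also: 0% = vehicle wells and 100% = reference agonist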
PPARg SRC3 conf: confirmation of agonists of SRC-3 recruitment by human PPARgamma; shares compounds with PPARg SRC3 recr; biochemical PPARgamma-SRC-3 coactivator recruitment, agonist mode; activation, % at 8 µM; 790 tested, 29% active; in the data active = activation above about 24%;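 also: 0% = vehicle wells and 100% = reference agonist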
* hit, by the source's call; / = no result shown. Rule as the data show it, unless noted: active = activation above about 22%; inactive = the rest.

SMILES	SRC1 TRFRET art	SRC3 TRFRET art	PPARg SRC-1 ag	PPARg SRC3 recr	PPARg SRC-2 ag	TR-FRET SRC-2 ct	PPARg SRC2 conf	PPARg SRC1 conf	PPARg SRC3 conf
CCCC(=Nc1ccc(N)cc1)C1=C(O)C(C(=O)OC)C(C)(C)CC1=O (configuration not stated)	/	/	9.1	27.2*	18.9	1541	3.5	0.8	2.3
CCOC(=O)c1cccc(NC(=O)CSc2nnc(COc3ccccc3C)o2)c1	/	/	20.5*	7.1	5.1	1625	5.0	3.8	2.9
C=CCN1C=CC(=C/C=C(/C#N)C(=O)OCC)C=C1	/	/	26.3*	2.4	2.6	1483	/	/	/
COc1ccc(S(=O)(=O)N2CCC(N3CCN(Cc4ccccc4)CC3)CC2)cc1	1599	1572	-2.9	-4.0	-2.7	1489	/	/	/
Cc1nc(N2CCCCC2)c2c(-c3cccs3)csc2n1	2176	1885	11.1	10.3	4.1	1665	/	/	/
O=C(Nc1nccc(-c2cccs2)n1)c1cccs1	/	/	-1.5	3.5	4.0	1536	/	/	/
COc1ccc(-n2c(-c3ccco3)n[nH]c2=S)cc1	/	/	21.7*	21.0	14.5	1858	20.5	10.6	12.6
CNC(=S)N1N=C(c2ccc(Br)cc2)CC1c1ccc(N(C)C)cc1 (configuration not stated)	4829*	4796*	27.3*	28.7*	20.4	3604*	40.6*	29.2*	25.9*
NNC(=S)NCc1ccc2c(c1)OCO2	2024	1745	9.4	0.2	2.9	1599	/	/	/
COc1ccc(-c2cn3c(C)c(C(=O)Nc4cc(NC(C)=O)ccc4OC)sc3n2)cc1	/	/	23.2*	46.8*	39.0*	2510*	41.1*	33.8*	25.0*
COc1ccc(Cl)cc1-c1n[nH]c(=S)o1	/	/	56.9*	118.8*	103.6*	3750*	71.7*	50.5*	48.8*
Cc1ccccc1SCCNC(=O)c1ccccc1Br	1769	1672	-3.7	-6.1	-1.9	1575	/	/	/
CSc1ccccc1-c1n[nH]c(=S)o1	4008*	3610*	69.5*	44.5*	95.6*	3652*	50.5*	33.0*	34.1*
CCOc1ccc(NC(=O)CCn2c(=O)[nH]c3ccsc3c2=O)cc1	/	/	7.4	3.0	-1.5	1322	/	/	/
Fc1ccc(-c2nnsc2Sc2ccccn2)cc1	1838	6319*	11.4	58.1*	145.1*	3478*	34.5*	34.6*	15.8
O=C1C2CCCN2c2ccc(S(=O)(=O)N3CCOCC3)cc2N1Cc1cccc(C(F)(F)F)c1 (configuration not stated)	/	/	4.3	4.8	5.8	1640	/	/	/
CCN(CC)c1ccc(NC(=O)CSc2nnc(N)s2)cc1C	/	/	19.6*	15.4	2.2	1642	-1.7	-3.1	0.1
CCOC(=O)CN1C(=O)C(O)=C(C(C)=O)C1c1ccc(F)cc1 (configuration not stated)	/	/	5.6	-2.7	0.4	1280	/	/	/
CCn1c(=O)cc(SCC(=O)Nc2cc(OC)c(OC)c(OC)c2)c2ccccc21	/	/	38.7*	42.2*	55.4*	2483*	39.5*	25.1*	26.0*
CS(=O)(=O)N1CCN(c2ccc(Cl)cc2[N+](=O)[O-])CC1	1731	1613	5.9	8.2	5.1	1782	/	/	/
CC(Cc1n[nH]c(=S)o1)c1ccccc1 (configuration not stated)	1951	1437	0.2	-0.9	0.0	1603	/	/	/
CN(C)/C=C/c1oc2ccc(O)cc2c1[N+](=O)[O-]	2270	1948	18.6	18.0	24.0*	1792	14.3	14.3	13.5
Cc1cc(C(=O)COC(=O)CNS(=O)(=O)c2ccc3ccccc3c2)c(C)n1-c1ccccc1	1884	1624	3.1	2.4	6.0	1766	/	/	/
COC(=O)c1ccc(N2CCN(C)CC2)c(NC(=O)c2cc3ccccc3o2)c1	/	/	-3.0	-8.3	-6.7	1388	/	/	/
COc1c(F)c(F)c(C(=O)Nc2ccc3oc(-c4ccncc4)nc3c2)c(F)c1F	/	/	82.4*	74.4*	3.4	1606	71.2*	66.1*	48.6*
SMILES	SRC1 TRFRET art	SRC3 TRFRET art	PPARg SRC-1 ag	PPARg SRC3 recr	PPARg SRC-2 ag	TR-FRET SRC-2 ct	PPARg SRC2 conf	PPARg SRC1 conf	PPARg SRC3 conf
O=C(N/N=C/c1ccc([N+](=O)[O-])o1)c1cc(-c2ccc(-c3ccccc3)cc2)nc2ccccc12	1568	1306	6.6	-2.7	-3.6	1407	/	/	/
Cc1c(C(=O)Nc2nccs2)sc2nc(-c3cccs3)cc(C(F)(F)F)c12	/	/	5.1	7.0	15.2	2020*	/	/	/
COc1ccc(OC)c(C2C(C(=O)c3cc4ccccc4o3)=C(O)C(=O)N2c2cc(C)on2)c1 (configuration not stated)	/	/	18.8*	15.0	22.2*	2296*	28.4*	20.6*	16.5
Clc1ccc(-c2nnc(COc3ncnc4ccccc34)o2)cc1	1803	1729	4.2	-1.5	5.9	1656	/	/	/
O=C1NN(c2ccccc2)C(=O)/C1=C/c1ccc(Sc2cccc3ccccc23)o1	2739*	2511*	29.8*	17.7	38.9*	2448*	25.4*	18.5	19.1
COc1cccc(NC(=O)COC(=O)c2ccc(F)cc2F)c1	1458	1348	-6.4	-0.2	-1.4	1356	/	/	/
O=C(CSc1ccccc1)NCCCN1CCOCC1	/	/	4.2	-12.5	-2.6	1558	/	/	/
COc1ccc(NC2=NC(=S)N(c3ccccc3C)C23CCCCC3)cc1	/	/	1.3	6.1	1.8	1465	/	/	/
Cc1cccc(-n2c(=S)[nH]c3sc4c(c3c2=O)CCc2ccccc2-4)c1	2821*	2699*	25.9*	20.8	36.1*	2315*	33.9*	22.2*	24.2*
O=C1C=C(c2cccs2)CC(c2cccs2)C1n1cnc([N+](=O)[O-])c1 (configuration not stated)	/	/	11.7	26.0*	20.2	1790	17.8	19.7*	11.7
O=C(CNS(=O)(=O)c1ccc2ccccc2c1)OCC(=O)c1ccc(Br)s1	/	/	33.3*	68.7*	60.9*	2540*	55.1*	35.1*	38.0*
CNc1nc(-c2c[nH]c3ccccc23)cs1	/	/	5.3	13.7	6.3	1433	/	/	/
Cc1cc(C(=O)OCC(=O)c2ccc(Br)s2)c(C)o1	/	/	19.7*	31.3*	7.8	1872	41.1*	30.2*	29.7*
O=C1C2CCCN2C(=O)N1CCCCN1CCN(CCO)CC1 (configuration not stated)	1719	1431	4.0	-2.2	1.4	1489	/	/	/
CCN1CCCC1CNC(=O)c1ccc(Sc2ccc(F)cc2)c([N+](=O)[O-])c1 (configuration not stated)	1874	1428	8.2	-1.0	3.9	1484	/	/	/
COC(=O)c1cc2c(-c3ccccc3)c(C)c3ccccn3c-2c1C(=O)OC	/	/	17.3	29.5*	16.2	1968	8.0	13.5	3.9
